# Screens: PubChem BioAssay, several laboratories
# Rows were chosen to be rich in hits. Some 2.6% of all compounds tested hit in one or more screens of this group.
# TLR4 MyD88 comp: inhibitors of TLR4-MyD88 association in cells, primary screen, cell-based, HeLa CL3-4, BLA complementation, FRET ratio; actives 0.18% (n = 200,000); Toll-like receptor 4 (Homo sapiens) + Myeloid differentiation primary response protein …; HeLa CL3-4 TLR4/MyD88 BLA complementation; AID 861, 2007; inhibition, % at 8.4 µM; in the data active means inhibition above about 25%
# ABHD5-PLIN5 inh: ABHD5-PLIN5 interaction inhibitors, primary screen, cell lysate, split luciferase complementation, luminescence | AID 602281, 2012 | Perilipin-5 (Homo sapiens) + 1-acylglycerol-3-phosphate O-acyltransferase ABHD5 (Homo … | inhibition, % at 4 µM | actives 0.78% (n = 360,000) | Split G. princeps luciferase complementation, 4 h;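 active means inhibition above the mean inhibition across every tested compound plus 3 SD, cut at about 22% in these data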
# TLR9-MyD88 inh: inhibitors of TLR9-MyD88 association in cells, primary screen, cell-based, CHO, BLA complementation, fluorescence; Toll-like receptor 9 (Homo sapiens) + Myeloid differentiation primary response protein …; CCF4 FRET ratio; inhibition, % at 4.98 µM; actives 0.21% (n = 340,000); AID 504734, 2011;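 active means inhibition above the mean over all tested compounds plus 3 SD, cut at about 21% in these data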
# PRMT1 FP inh: PRMT1 methyltransferase inhibitors, primary screen, biochemical, fluorescence polarization; Protein arginine N-methyltransferase 1 (Homo sapiens), Q99873; actives 1.3% (n = 370,000); inhibition, % at 2.79 µM; recombinant PRMT1, activity-based probe fluorescence polarization;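 active means inhibition above about 21% made by adding two undisclosed values, limit read from the data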
# Target sequence (Q99873 whole entry, looked up): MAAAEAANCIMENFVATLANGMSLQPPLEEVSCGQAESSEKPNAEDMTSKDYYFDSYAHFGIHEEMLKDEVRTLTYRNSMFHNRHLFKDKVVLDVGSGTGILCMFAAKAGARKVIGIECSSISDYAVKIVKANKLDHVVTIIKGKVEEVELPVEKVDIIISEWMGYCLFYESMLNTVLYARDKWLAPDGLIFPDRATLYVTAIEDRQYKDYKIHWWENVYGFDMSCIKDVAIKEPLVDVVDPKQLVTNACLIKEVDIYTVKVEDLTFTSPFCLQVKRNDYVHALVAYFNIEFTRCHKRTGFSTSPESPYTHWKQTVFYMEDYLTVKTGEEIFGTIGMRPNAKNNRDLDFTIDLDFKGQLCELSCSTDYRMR
# Granule exo inh: LAMP-1 surface exposure blockers, TALL-104 cells – cell-based, flow cytometry, MLPCN library, primary screen. TALL-104 LAMP-1 surface exposure; cells stimulated with thapsigargin and PMA. inhibition, % at 10 µM. actives 0.66% (n = 360,000). AID 651702, 2012;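 active means inhibition above about 55%, limit read from the data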
# NOD2-RIPK2 inh: NOD2-RIPK2 binding disruptors in cells, primary screen, fluorescence, CHO cells, BLA complementation. Receptor-interacting serine/threonine-protein kinase 2 (Homo sapiens), O43353. CCF4 ratio. inhibition, % at 4.98 µM. actives 0.38% (n = 360,000). AID 624267, 2012; in the data active means inhibition above about 21%
# ABHD5-PLIN5 conf: ABHD5-PLIN5 interaction inhibitors, confirmation, biochemical, luminescence; actives 67% (n = 2,200); shares compounds with ABHD5-PLIN5 inh; inhibition, % at 4 µM; in the data active means inhibition above about 23%
# HNF4 counter: HNF4 dimerization inhibitors, counter-screen for ABHD5-PLIN5 interaction inhibitor project, biochemical, split-luciferase complementation, luminescence; actives 77% (n = 2,200); inhibition, % at 4 µM; shares compounds with ABHD5-PLIN5 inh; AID 651674, 2012;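 active means mean inhibition across replicate wells exceeding the computed hit threshold, cut at about 13% in these data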;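 further: light from luciferase halves that rejoin when HNF4 fusion proteins dimerize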
# Hits are given with their value; . = inactive; / = no result given.
SMILES,TLR4 MyD88 comp,ABHD5-PLIN5 inh,TLR9-MyD88 inh,PRMT1 FP inh,Granule exo inh,NOD2-RIPK2 inh,ABHD5-PLIN5 conf,HNF4 counter
CC(C)NC(C(=O)Nc1cc(Cl)cc(Cl)c1)c1ccccc1 (configuration not stated),.,54.4,.,.,.,.,.,.
Cc1ccc(NS(=O)(=O)c2ccc(OCC(=O)NCc3ccco3)cc2)cc1,.,.,.,.,.,.,/,/
COC(=O)[C@@]1(Cc2ccc(OC)cc2)[C@@H]2C(=CC(=O)[C@H]2CC(=O)C(=O)N2CCCC2)CN1C(=O)c1ccccc1,.,33,.,/,.,.,63,49
Cc1ccc(-n2c(=O)cc(N3CCN(C(=O)c4ccco4)CC3)[nH]c2=O)cc1,.,37,.,.,.,.,.,.
COC(=O)[C@]12C[C@H](CC(=O)NCc3cccc4ccccc34)C(=O)N(CCC3=CCCCC3)C1=C[C@H](C(C)(C)C)O[C@@H]2C,/,/,/,.,/,/,/,/
CCN(c1ccccc1)S(=O)(=O)c1cc(C(=O)NCc2ccco2)ccc1C,/,26.9,.,.,.,.,.,13.6
C[C@@H]1CN(c2ccc(N3CCNC[C@H]3C)cc2C#N)C[C@H](C)O1,/,/,/,.,/,/,/,/
COCCNC(=O)C1Nc2ccc(C(F)(F)F)cc2C2C=CCC12 (configuration not stated),/,.,.,.,.,.,/,/
C#CCN(C[C@@H]1[C@@H](OC(=O)NCCCCCC)[C@@H](OC(=O)NCCCCCC)Cn2c(=O)ccc(=O)n21)S(=O)(=O)c1ccc(C)cc1,/,34,.,.,.,.,56,.
CC(=O)N/C(=C\c1ccccc1)C(=O)OCC(=O)NC1CCCC1,.,.,.,.,.,.,/,/
O=C1C=C(N2CCOCC2)CCC1,/,27,.,.,.,.,.,.
Cc1ccc2sc(N(CCCN(C)C)C(=O)CN3C(=O)c4ccccc4C3=O)nc2c1C,.,31,.,.,.,.,23,/
O=C(NCc1ccccc1)C(c1cccc2ccccc12)n1c(=O)c(-c2ccco2)nc2ccccc21 (configuration not stated),/,58.5,/,.,.,.,96.9,33.6
CCOC(=O)CNC(=O)CSc1ncnc2c1nnn2-c1ccc(F)cc1,.,.,.,.,.,.,/,/
O=C(N1CCCCC1)C1(S(=O)(=O)c2ccccc2)CC=CC1,/,33,.,.,.,.,.,.
C#CCN(C[C@@H]1[C@@H](OC(=O)NCC2CCCCC2)[C@@H](OC(=O)NCC2CCCCC2)Cn2c(=O)ccc(=O)n21)S(=O)(=O)c1ccc(C)cc1,/,42,.,.,.,.,57,18
O=S(Cc1ccc(Cl)cc1)c1ccccc1 (configuration not stated),/,.,.,.,.,.,/,/
CC(=O)N1N=C(c2ccco2)CC1c1cc2ccc(C)cc2nc1Cl (configuration not stated),/,.,.,.,.,.,/,/
O=C(O)c1ccc(-n2cccc2/C=C2/NC(=O)N(c3ccccc3)C2=O)cc1,/,.,.,.,.,.,/,/
O=C1CCC[C@H]2CC3(CC[C@]24CCCN14)OCCO3,/,/,/,.,/,/,/,/
COc1cccc(NC(=O)c2cnc(SCC(=O)NCc3ccc4c(c3)OCO4)n(C)c2=O)c1,/,.,.,.,.,.,/,/
C#CCN(C[C@@H]1[C@@H](OC(=O)NCc2ccc(OC)c(OC)c2)[C@@H](OC(=O)NCc2ccc(OC)c(OC)c2)Cn2c(=O)ccc(=O)n21)S(=O)(=O)c1ccc(C)cc1,/,46,.,.,.,.,62,21
O=C(NCc1ccco1)c1cnn2c(C(F)(F)F)cc(-c3cccs3)nc12,.,24,.,23,.,.,25,47
CS(=O)(=O)c1ccc(OCCCN2CCC(C(O)(c3ccccc3)c3ccccc3)CC2)cc1,/,/,/,.,/,/,/,/
Cc1cc2cc(C(c3nnnn3C(C)(C)C)N(Cc3ccco3)CC3CCCO3)c(=O)[nH]c2cc1C (configuration not stated),.,.,.,.,.,.,/,/
SMILES,TLR4 MyD88 comp,ABHD5-PLIN5 inh,TLR9-MyD88 inh,PRMT1 FP inh,Granule exo inh,NOD2-RIPK2 inh,ABHD5-PLIN5 conf,HNF4 counter
COc1ccc(/C=C/c2c([N+](=O)[O-])c(=O)n(C)c(=O)n2C)cc1OC,.,.,.,.,.,.,/,/
CC(C)(C)NC(=O)C(C1CC1)n1c(=O)c(-c2ccccc2)nc2ccccc21 (configuration not stated),/,.,/,.,.,.,/,/
C#CC[N+](C)(C)CCCCCCCCCCCC,.,23.3,.,.,.,.,.,.
NC(=O)c1ccccc1NC(=O)COc1ccc(Cl)cc1,/,46,.,.,.,.,.,.
CCc1ccc2[nH]c(=O)c(CN(Cc3ccccc3OC)Cc3nnnn3Cc3ccco3)cc2c1,.,32.0,.,23.4,.,.,.,.
Cc1ccc(C2c3c(n[nH]c3C(C)C)C(=O)N2c2ccccc2)cc1 (configuration not stated),/,/,/,.,/,/,/,/
O=C(O)Cn1c2ccccc2c2ccccc21,.,.,.,.,.,.,/,/
O=C(COC(=O)/C=C/c1ccc(F)cc1)Nc1ccc2[nH]c(=O)[nH]c2c1,/,.,.,.,.,.,/,/
Cc1ncc(N=Nc2ccccc2Cl)c(-c2ccccc2)n1,.,.,.,.,.,.,/,/
O=C(/C=C/c1ccc(OCc2ccccc2)c(OCc2ccccc2)c1)c1cccnc1,.,26,.,.,.,.,87,78
O=C(Cn1c(=O)n(Cc2ccco2)c(=O)c2ccccc21)Nc1cccc(Cl)c1,.,42,.,.,.,.,.,.
COc1ccccc1C1CC(c2cccs2)=Nc2ccccc2S1 (configuration not stated),.,45.5,.,80.8,.,.,.,.
CC(=O)N(C1CC(C)C(C#N)(C#N)C1(C#N)C#N)N(C)C (configuration not stated),.,23.7,.,.,.,.,51.8,94.8
CS(=O)(=O)c1ccc(S(=O)(=O)NCC2CCN(C(=O)C(=O)c3cc4ccccc4o3)CC2)cc1,/,/,/,.,/,/,/,/
O=C1C=CC(n2cc(F)c(=O)[nH]c2=O)O1 (configuration not stated),/,30.8,.,.,.,.,41.8,33.1
Cc1cc(N(CCO)CCO)ccc1N=Nc1cc(F)ccc1F,.,30.5,.,.,.,.,22.0,16.7
COc1ccccc1C(C[N+](=O)[O-])c1c(N)n(C)c(=O)n(C)c1=O (configuration not stated),/,39,/,.,.,.,33,65
CN(C)c1ccc(CNCCC(Cc2ccccc2)c2ccco2)cc1 (configuration not stated),/,.,.,.,.,.,/,/
COc1coc(C(O)CN)cc1=O (configuration not stated),.,.,.,.,.,.,/,/
